Assay results published in PubChem BioAssay (NCATS).
Results filed as inconclusive are left out. Where a call stands in place of a potency, no number is given. A number with no mark means an inactive call. The source made the active and inactive calls. Calls come from the whole dose curve; as a rule, active = well fitted inhibition curve with a large enough effect; inconclusive = small, poorly fitted or top-dose-only effect; inactive = no such curve, though single readings can be large or run the other way. Where a SMILES comes first, the peptide text is derived from it.

Tests used:
[1] = system: Zika virus NS2B-NS3 protease (unlinked complex); test: Primary screen GU Rhodamine qHTS for Zika virus inhibitors: Unlinked NS2B-NS3 protease assay (AID 1347159); conditions: Recombinant ZIKV NS2B-NS3 protease, Rhodamine110 substrate fluorescence; series mostly up to 107 µM; note: nearly all actives have a fitted effect of over 60% in size
In short: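 Enzyme 25 nM in Tris-HCl pH 8.0 + 0.01% Tween 20; compounds up to 114 microM, 15 min RT dark; + Rhod110 substrate 1.5 microM; read t0 and 15 min; delta fluorescence → % inhibition → 4-parameter Hill fit.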

[2] = system: Zika virus NS2B-NS3 protease (linked construct); test: Primary screen NINDS Rhodamine qHTS for Zika virus inhibitors (AID 1347160); conditions: purified NS2B-NS3 protease, Rhodamine110 substrate fluorescence; series mostly up to 57.1 µM; note: nearly all actives have a fitted effect of over 55% in size
In short: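 Enzyme (25 nM, linked NS2B-NS3) was preincubated 15 min with compound in 10 mM Tris-HCl pH 8.0, 0.01% Tween 20. Rhodamine110 substrate (1.5 microM) was then added and fluorescence read at start and after 15 min.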

## C/C=C(\C)C(=O)O[C@@H]1CC2[C@@H](CC=C3C[C@@H](O[C@H]4C[C@H](OC)[C@H](O[C@H]5C[C@H](OC)[C@H](O[C@H]6C[C@H](OC)[C@H](O[C@H]7C[C@@H](OC)[C@H](O[C@@H]8O[C@H](CO)[C@@H](O)[C@H](O)[C@H]8O)[C@@H](C)O7)[C@@H](C)O6)[C@@H](C)O5)[C@@H](C)O4)CC[C@@]32C)[C@@]2(O)CC[C@H](C(C)=O)[C@@]12C (stereo not given in full)
[1]
  activity change, negative = inhibition: 20.3% [at 19.1 µM]
[2]
  activity change, negative = inhibition: 1.97% [at 10.7 µM]

## COc1cc(/C=C/c2cc(O)cc(O[C@@H]3O[C@H](CO)[C@@H](O)[C@H](O)[C@H]3O)c2)ccc1O
[1]
  Potency: inactive
[2]
  Potency: inactive

## C=C(C)C(C)C1OC23CC4(CO2)C(CCC2C5(C)CCC(OC6OCC(O)C(OC7OC(CO)C(O)C(OC8OCC(O)C(O)C8O)C7O)C6OC6OC(CO)C(O)C6O)C(C)(C)C5CCC24C)C3C(C)(O)C1OC(C)=O (stereo not given)
[1]
  Potency: inactive
[2]
  Potency: inactive

## C=C1CC2C3(C)C(OC(C)=O)CC(=O)OC(C)(C)C3C(O)C(OC(C)=O)C2(C)C2C(=O)OC(C)C(=O)C12C (stereo not given)
[1]
  Potency: inactive
[2]
  Potency: inactive

## COc1cc(NC(=O)c2ccccn2)ccc1Cl
[1]
  Potency: inactive
[2]
  Potency: inactive

## C=CC(C)(O)CC/C=C(/C)C(=O)OC1C(OC2OCC(OC3OC(CO)C(O)C(O)C3O)C(OC3OCC(O)C(OC4OC(C)C(O)C(O)C4O)C3O)C2O)COC(OC(=O)C23CCC(C)(C)CC2C2=CCC4C5(C)CCC(OC6OC(CO)C(OC7OC(CO)C(O)C(OC8OCC(O)C(O)C8O)C7O)C(O)C6O)C(C)(C)C5CCC4(C)C2(C)CC3O)C1O (stereo not given)
[1]
  activity change, negative = inhibition: 23.5% [at 19.1 µM]
[2]
  activity change, negative = inhibition: 4.71% [at 10.7 µM]

## NCc1c[nH]c(=S)n1C1CCc2c(F)cc(F)cc2C1 (stereo not given)
[1]
  Potency: inactive
[2]
  Potency: inactive

## C=C1CC[C@@H]2[C@](C)(CO[C@@H]3O[C@H](CO)[C@@H](O)[C@H](O)[C@H]3O)CCC[C@@]2(C)[C@@H]1CCC1=CCOC1=O
[1]
  Potency: inactive
[2]
  Potency: inactive

## CC1(CO)CC[C@]2(C(=O)O[C@@H]3O[C@H](CO)[C@@H](O)[C@H](O)[C@H]3O)CC[C@]3(C)C(=CCC4[C@@]5(C)CC[C@H](O[C@@H]6O[C@H](C(=O)O)[C@@H](O)[C@H](O)[C@H]6O)C(C)(C)C5CC[C@]43C)C2C1 (stereo not given in full)
[1]
  Potency: inactive
[2]
  Potency: inactive

## COC(=O)C1=CO[C@@H](O[C@@H]2O[C@H](CO)[C@@H](O)[C@H](O)[C@H]2O)[C@@H]2[C@@H](C(=O)OC)[C@@H](O)C(O)[C@H]12 (stereo not given in full)
[1]
  Potency: inactive
[2]
  Potency: inactive

## CON(C)C(=O)N1N=C(c2cc(F)ccc2F)S[C@@]1(CCCN)c1ccccc1
[1]
  Potency: inactive
[2]
  Potency: inactive

## OCc1ccccc1O[C@@H]1O[C@H](CO)[C@@H](O)[C@H](O)[C@H]1O
[1]
  Potency: inactive
[2]
  Potency: inactive

## CN1CC[C@@H](NC(=O)Nc2ccc(C#N)cc2)C[C@@H]1c1nc2ccccc2[nH]1
[1]
  Potency: inactive
[2]
  Potency: inactive

## CCC(NC(=O)CC(NC(=O)C(CO)NC(=O)C(CC)NC(=O)c1ccc[nH]1)c1ccccc1)C(=O)O (stereo not given)
[1]
  Potency: inactive
[2]
  Potency: inactive

## C[C@@H](O)[C@H](N)C(=O)N1CCC[C@H]1C(=O)N1CCC[C@H]1C(=O)N[C@H](C(N)=O)[C@@H](C)O (H-TPPT-NH2)
[1]
  activity change, negative = inhibition: -7.3% [at 19.1 µM]
[2]
  activity change, negative = inhibition: 20.4% [at 10.7 µM]

## CC1(C(=O)O)CCCC2(C)C1CCC13CC(CCC21)C1(CO)OC31 (stereo not given)
[1]
  Potency: inactive
[2]
  Potency: inactive

## COC(=O)[C@]12C(=O)C(C)=C(O)[C@@]1(C)C(C)=CC1[C@@]34CC[C@@H](OC(C)=O)C(C)(C)C3[C@H](C[C@]12C)OC4=O (stereo not given in full)
[1]
  Potency: inactive
[2]
  Potency: inactive

## COC1CC(=O)CCC(C)OC(=O)CC1O (stereo not given)
[1]
  Potency: inactive
[2]
  Potency: inactive

## C[C@@H]1C[C@H](O)/C=C/[C@H](O)[C@@H](O)CC(=O)O1
[1]
  Potency: inactive
[2]
  Potency: inactive

## O=C(/C=C/c1ccc(O)cc1)O[C@H]1[C@@H]2C=CO[C@@H](O[C@@H]3O[C@H](CO)[C@@H](O)[C@H](O)[C@H]3O)[C@@H]2[C@@]2(CO)O[C@@H]12
[1]
  Potency: inactive
[2]
  Potency: inactive

## C/C(=C\CCC(C)(O)c1ccc(C)cc1)C(=O)O (stereo not given)
[1]
  Potency: inactive
[2]
  Potency: inactive

## CC1[C@@H](O)[C@@H](O)C2[C@]3(C)C(C[C@H]4OC(=O)[C@H](O)[C@]1(O)[C@@]24C)C(C)(O)C[C@H](O)[C@H]3O (stereo not given in full)
[1]
  Potency: inactive
[2]
  Potency: inactive

## CC(=O)NCCCCn1c2c(c3ccccc31)C(=O)NCC2
[1]
  Potency: inactive
[2]
  Potency: inactive

## CCn1c2ccccc2c2cc(CNC)ccc21
[1]
  Potency: inactive
[2]
  Potency: inactive

## CN1CCC(c2c[nH]c3ccc(NC(=O)c4ccc(F)cc4)cc23)CC1
[1]
  Potency: inactive
[2]
  Potency: inactive

## O=C(O)c1n[nH]c2c1C[C@H]1C[C@@H]21
[1]
  Potency: inactive
[2]
  Potency: inactive

## OCC1=CC[C@@H]2C=CO[C@@H](O[C@@H]3O[C@H](CO)[C@@H](O)[C@H](O)[C@H]3O)[C@H]12
[1]
  Potency: inactive
[2]
  Potency: inactive

## Cc1c(N2C(=O)c3ccc(C(=O)O)cc3C2=O)c(=O)n(-c2ccccc2)n1C
[1]
  Potency: inactive
[2]
  Potency: inactive

## CC1(C)CC[C@]2(C(=O)O)CC[C@]3(C)C(=CCC4[C@@]5(C)CC[C@H](O[C@@H]6O[C@H](C(=O)O)[C@@H](O)[C@H](O)[C@H]6O)C(C)(CO)C5CC[C@]43C)C2C1 (stereo not given in full)
[1]
  Potency: inactive
[2]
  Potency: inactive

## CC(C)(C)NCc1cc(Nc2ccnc3cc(Cl)ccc23)c2c(c1O)CCCC2
[1]
  activity change, negative = inhibition: 0% [at 1.28 µM]
[2]
  outcome: inactive [at 0.684 µM]

## COc1ccc(/C=C/C(=O)O[C@@H]2[C@@H](OC(C)=O)[C@@H](OC(C)=O)[C@H](O[C@H]3[C@@H]4C=CO[C@@H](O[C@@H]5O[C@H](CO)[C@@H](O)[C@H](O)[C@H]5O)[C@@H]4[C@@]4(CO)O[C@@H]34)O[C@H]2C)cc1O
[1]
  Potency: inactive
[2]
  Potency: inactive

## CC(C)N(C[C@H]1O[C@@H](n2cnc3c(N)ncnc32)[C@H](O)[C@@H]1O)C1CC(CCc2nc3ccc(C(C)(C)C)cc3[nH]2)C1 (stereo not given in full)
[1]
  Potency: inactive
[2]
  Potency: inactive

## CNC(=O)Nc1ccc(OC)c(NC(=O)NC(=O)c2cc(F)c(F)cc2Cl)c1
[1]
  Potency: inactive
[2]
  Potency: inactive

## C=C[C@H]1[C@H](O[C@@H]2O[C@H](CO[C@@H]3OC[C@](O)(CO)[C@H]3O)[C@@H](O)[C@H](O)[C@H]2O)OC=C2C(=O)OCC[C@H]21
[1]
  Potency: inactive
[2]
  Potency: inactive

## O=C1C[C@@H](c2ccc(O)cc2)Oc2cc(O)ccc21
[1]
  Potency: inactive
[2]
  Potency: inactive

## COc1cc([C@H]2OC[C@@H]3[C@@H](c4ccc(O[C@@H]5O[C@H](CO)[C@@H](O)[C@H](O)[C@H]5O)c(OC)c4)OC[C@]23O)ccc1O
[1]
  Potency: inactive
[2]
  Potency: inactive

## CCS(=O)(=O)N1CCC([C@@H](C)n2c(C)c(C(=O)NCc3c(OC)cc(C)[nH]c3=O)c3ccccc32)CC1
[1]
  Potency: inactive
[2]
  Potency: inactive

## COC(=O)C1=CO[C@@H](O[C@@H]2O[C@H](CO)[C@@H](O)[C@H](O)[C@H]2O)[C@@H]2[C@@H](C)[C@@H](O)C[C@H]12
[1]
  Potency: inactive
[2]
  Potency: inactive

## CC(O)(CC(=O)O)CC(=O)O[C@@H]1[C@@H](O)[C@H](OCCc2ccccc2)O[C@H](CO)[C@H]1O (stereo not given in full)
[1]
  Potency: inactive
[2]
  Potency: inactive

## C[C@@H]1C[C@H]2[C@@H]3CCC4=CC(=O)C=C[C@]4(C)[C@@]3(F)[C@@H](O)C[C@]2(C)[C@@]1(O)C(=O)COP(=O)(O)O
[1]
  Potency: inactive
[2]
  Potency: inactive

## C=CC1(C)CC(OC(=O)C(=C)C(O)COC(C)=O)C(C(=C)C(=O)OC)C(O)C1C(=C)CO (stereo not given)
[1]
  Potency: inactive
[2]
  Potency: inactive

## COC1=CC(=O)C[C@@H](C)[C@]12Oc1cc(OC)cc(OC)c1C2=O
[1]
  Potency: inactive
[2]
  Potency: inactive

## C[C@@]12C[C@]3(O)O[C@H](O1)[C@]1(COC(=O)c4ccccc4)[C@H]3C[C@@]12O[C@@H]1O[C@H](COC(=O)c2ccccc2)[C@@H](O)[C@H](O)[C@H]1O
[1]
  Potency: inactive
[2]
  Potency: inactive

## O=C(/C=C/c1ccc(O)cc1)OC[C@H]1O[C@@H](OC(=O)/C=C/c2ccccc2)[C@H](O)[C@@H](O)[C@@H]1O
[1]
  Potency: inactive
[2]
  Potency: inactive

## C/C(=C/CO)CC[C@@H]1[C@@]2(C)CCC[C@](C)(C(=O)O)C2CC[C@@]1(C)O (stereo not given in full)
[1]
  Potency: inactive
[2]
  Potency: inactive

## COCC(=O)N1CCc2cc(-c3csc(NC(=O)c4cc(OC)cc(OC)c4)n3)ccc21
[1]
  Potency: inactive
[2]
  Potency: inactive

## N[C@H]1C[C@H]1c1ccc(-c2cccc(O)c2)cc1
[1]
  Potency: inactive
[2]
  Potency: inactive

## CC(CO[C@@H]1O[C@H](COC(=O)/C=C/c2ccc(O)c(O)c2)[C@@H](O)[C@H](O)[C@H]1O)C1(O)COC(=O)C1 (stereo not given in full)
[1]
  Potency: inactive
[2]
  Potency: inactive

## C[C@@H](OC(=O)/C=C/c1ccc(O)cc1)C1=C[C@]2(C=C[C@@H]3C(C(=O)O)=CO[C@@H](O[C@@H]4O[C@H](CO[C@@H]5O[C@H](CO)[C@@H](O)[C@H](O)[C@H]5O)[C@@H](O)[C@H](O)[C@H]4O)[C@@H]32)OC1=O
[1]
  Potency: inactive
[2]
  Potency: inactive

## CC1(C)CC[C@]2(C(=O)O)CC[C@]3(C)C(=CCC4[C@@]5(C)C[C@H](O)[C@H](O[C@@H]6OC[C@H](O)[C@H](O)[C@H]6O)[C@@](C)(CO)C5CC[C@]43C)[C@@H]2C1 (stereo not given in full)
[1]
  Potency: inactive
[2]
  Potency: inactive

## O=c1ccn([C@@H]2O[C@H](CO)[C@@H](O)[C@H]2O)c(=O)[nH]1
[1]
  Potency: inactive
[2]
  Potency: inactive

## CCC(=O)NS(=O)(=O)c1ccc(-c2c(-c3ccccc3)noc2C)cc1
[1]
  Potency: inactive
[2]
  Potency: inactive

## COc1c2c(c(C)c3c1C(=O)OC3)O[C@@]1(C)C[C@@H](O)[C@]34O[C@](OC)(CC[C@]3(C)[C@H]1C2)OC4(C)C
[1]
  Potency: inactive
[2]
  Potency: inactive

## CCC(C)C(=O)O[C@@H]1[C@@H](O)[C@@H](O[C@H]2O[C@H](CO)[C@@H](O)[C@H](O)[C@H]2O)O[C@H](CO)[C@H]1O (stereo not given in full)
[1]
  Potency: inactive
[2]
  Potency: inactive

## CCCCNC(=O)[C@@H]1Cc2ccccc2N1C(=O)[C@@H](N)CC
[1]
  Potency: inactive
[2]
  Potency: inactive
